Test results taken from the supplement of paper PMC11577813, “Eurasian spruce bark beetle detects lanierone using a highly expressed specialist odorant receptor, present in several functional sensillum types” (BMC Biology, 2024).
± gives the standard deviation of the averaged measurements.

test system: ipsdienol A-neuron OSN class; assay: net action potential response of A-neuron (blank-subtracted) (spikes/s (Hz)); higher = stronger excitation; conditions: 10 µg on filter paper; neuron: A neuron (large spike amplitude)
Procedure: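 Single sensillum recordings from antennal olfactory sensilla of live adult Ips typographus. Each compound was 10 µg in paraffin oil on filter paper, delivered as a 0.5 s puff. Net response = spikes in the first 0.5 s of response minus the 0.5 s pre-stimulus count, doubled to give Hz, with blank response subtracted. Values are for the large-spike A-neuron class of each of seven sensillum types that co-house the lanierone B-neuron; N = 1-4 sensilla, averaged.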

Row | Structure (SMILES) | net action potential response
1 | C=CCc1ccc(OC)cc1 [Estragole] | 2.67 ± 1.1
2 | O=Cc1ccccc1 [Benzaldehyde] | 2 ± 4
3 | Cc1ccccc1 [Toluene] | -1.33 ± 5
